14 molecules from PubChem BioAssay can be followed below.

The nature of experiment [1]: stimulators of nuclear beta-catenin in C2C12, primary screen, imaging, WNT3A-conditioned medium, mouse C2C12, NPC library (AID 1117326; in the data active means nuclear beta-catenin stimulation mostly above about 4.2%, no sharp cut-off; inactive means mostly below about 10%). The following applies: stronger effect = higher value.
Experiment [2] is described as follows: stimulators of insulin release from INS-1E, primary screen, cell-based, 5 mM glucose, NPC library (AID 1117329;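 active means compound raises insulin release from rat beta cells at 5 mM glucose, no numeric limit stated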). The conditions noted are these: rat INS-1E insulin secretion, at 10 µM, stronger effect = higher value.
Experiment [3] can be described thus: growth inhibition of GSK3B-pretreated HCT116 cells – cell-based, CellTiter-Glo, 0.2 to 20 µM (AID 1117336;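 active means compounds lowering colon cancer cell viability after pretreatment blocking the GSK3B kinase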). The conditions noted are these: HCT116 viability after GSK3B inhibitor, at 20 µM, stronger effect = higher value. On the technique in general: Cellular ATP, detected with luciferase, serves as a proxy for viable cell number.
A short description of experiment [4]: inhibition of endothelial tube formation, primary screen, imaging, VEGF stimulated, CD31 staining, tube area, NPC library (AID 1117340). The following applies: VEGF-stimulated ADSC/ECFC co-culture, at 10 µM, stronger effect = higher value.
Experiment [5] is described as follows: glucagon-like peptide 1 release enhancers, primary assay, NCI-H716 cell line, NPC library (AID 1117341;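 active means compound raises GLP1 secretion from the human gut endocrine cells, with no numeric limit stated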). The conditions noted are these: NCI-H716 cells, at 10 µM, stronger effect = higher value.
Experiment [6] in a line: HCT116 colon cancer cell growth inhibition, primary screen, CellTiter-Glo luminescence, NPC library (AID 1117342;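 active means compounds that lower survival of HCT116 colon cancer cells in the luminescence readout, no numeric limit stated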). The conditions noted are these: at 20 µM (top of the series).
Experiment [7] can be described thus: CellTiter-Glo luminescent readout of SW480 viability loss, NPC library primary (AID 1117343;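 active means compounds that lower viability of the colon cancer cells in the luminescence readout, with no numeric limit stated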). The following applies: CellTiter-Glo luminescence; at 20 µM (top of the series).
Experiment [8] in a line: decreased DLD-1 cellular survival, CellTiter-Glo luminescent readout, NPC compound collection, primary HTS (AID 1117346;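 active means compounds that lower survival of DLD-1 colon cancer cells in the luminescence readout, no cutoff given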). The conditions noted are these: DLD-1 viability, CellTiter-Glo luminescence; at 20 µM (top of the series).
The target in experiment [9] is 6-phosphogluconate dehydrogenase, decarboxylating (Homo sapiens) (UniProt P52209). Description: 6PGD enzyme inhibitors, primary screen, biochemical, human, recombinant enzyme, NADPH absorbance (AID 1159550;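 active means at least 20% inhibition of 6-phosphogluconate dehydrogenase activity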). The conditions noted are these: recombinant 6PGD, NADPH absorbance 341 nm; at 10 µM; stronger effect = higher value.

Activity calls are given as the source filed them.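 How the source made its calls, unless noted: active means compound that reduces growth-factor-driven endothelial tube area in a mixed cell culture, no cutoff stated; inactive means the rest.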

Sequence of 6-phosphogluconate dehydrogenase, decarboxylating (Homo sapiens) (P52209 whole entry, looked up): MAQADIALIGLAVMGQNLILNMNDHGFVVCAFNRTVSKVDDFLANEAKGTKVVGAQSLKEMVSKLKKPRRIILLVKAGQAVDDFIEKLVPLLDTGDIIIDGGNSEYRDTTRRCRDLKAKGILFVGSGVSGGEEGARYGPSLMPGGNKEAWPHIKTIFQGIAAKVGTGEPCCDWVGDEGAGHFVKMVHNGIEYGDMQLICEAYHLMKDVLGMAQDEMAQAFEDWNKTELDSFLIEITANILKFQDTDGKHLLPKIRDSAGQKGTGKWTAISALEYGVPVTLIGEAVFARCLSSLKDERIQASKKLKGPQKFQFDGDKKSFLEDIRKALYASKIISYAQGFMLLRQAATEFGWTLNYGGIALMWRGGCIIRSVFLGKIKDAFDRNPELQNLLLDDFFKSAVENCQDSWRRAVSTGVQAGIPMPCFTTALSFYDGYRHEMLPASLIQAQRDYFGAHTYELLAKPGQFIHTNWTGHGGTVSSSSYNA

Take `CC(=O)OCC(=O)[C@@]1(O)[C@H](OC(C)=O)C[C@H]2[C@@H]3CCC4=CC(=O)C=C[C@]4(C)[C@@]3(F)[C@@H](O)C[C@@]21C`: the nuclear beta-catenin stimulation in experiment [1] (at 10 µM) was 0.9% (inactive); in experiment [1] (stimulation, at 2 µM) it was 1.1%. The insulin secretion stimulation in [2] is 2.1% (inactive). The viability decrease in experiment [3] was -9% (inactive). In addition, the tube area decrease in experiment [4] is -8.6% (inactive). For the same molecule, the GLP1 secretion stimulation in experiment [5] is 2.4% (inactive). The inhibition of viability in experiment [6] is -8.2% (inactive). Also, the viability decrease (inhibition) in [7] was 18.4% (inactive); in experiment [8] it was -14.1% (inactive). Moreover, the inhibition (usually the change of the read-out against control, counted positive when it falls) in [9] was 14.6% (inactive).
Turning to `CN1CCN(C(c2ccccc2)c2ccccc2)CC1`, the nuclear beta-catenin stimulation was -2.3% (inactive) in experiment [1] (at 10 µM) and -0.3% in [1] (stimulation, at 2 µM). In experiment [2], the insulin secretion stimulation was 5.5% (inactive). The viability decrease in experiment [3] was -48% (inactive). The tube area decrease in experiment [4] was 22.5% (inactive). For the same molecule, the GLP1 secretion stimulation in [5] was 2.2% (inactive). The inhibition of viability in [6] is 7.1% (inactive). Besides, the values for the viability decrease (inhibition) in [7] and in [8] were 4.5% (inactive) and -11.9% (inactive), respectively. In addition, the inhibition in experiment [9] is -2.54% (inactive).
Regarding `CC(=O)OCC(=O)[C@H]1CC[C@H]2[C@@H]3CCC4=CC(=O)CC[C@]4(C)[C@H]3CC[C@]12C`, the nuclear beta-catenin stimulation was -1.4% (inactive) in [1] (at 10 µM) and -0.5% in experiment [1] (stimulation, at 2 µM). In addition, the insulin secretion stimulation in [2] is 0.3% (inactive). Moreover, the viability decrease in [3] was 0.8% (inactive). For the same molecule, in experiment [4], the tube area decrease is -2.5% (inactive). Further, the GLP1 secretion stimulation in [5] is -0.6% (inactive). For the same molecule, in experiment [6], the inhibition of viability is 34.5% (inactive). The results for the viability decrease (inhibition) in experiment [7] and in experiment [8] were 1.2% (inactive) and -9.6% (inactive), respectively. Moreover, the inhibition in [9] was 2.51% (inactive).
With `O=C(O)/C=C(\CC(=O)O)C(=O)O`, the nuclear beta-catenin stimulation in experiment [1] (at 10 µM) is -0.9% (inactive); in [1] (stimulation, at 2 µM), -0.6%. Also, the insulin secretion stimulation in [2] was -2.3% (inactive). Also, the viability decrease in experiment [3] is 0.55% (inactive). Moreover, the tube area decrease in [4] is 5.8% (inactive). For the same molecule, in [5], the GLP1 secretion stimulation was 3.5% (inactive). Further, the inhibition of viability in experiment [6] was 7.4% (inactive). Moreover, the viability decrease (inhibition) in [7] is 39.3% (inactive); in experiment [8] it was 11.3% (inactive).
As to `COCCCOc1cc(C[C@@H](C[C@H](N)[C@@H](O)C[C@H](C(=O)NCC(C)(C)C(N)=O)C(C)C)C(C)C)ccc1OC`, the nuclear beta-catenin stimulation in [1] (at 10 µM) is -0.6% (inactive); in [1] (stimulation, at 2 µM), 2.2%. For the same molecule, in [2], the insulin secretion stimulation was 0.9% (inactive). The viability decrease in experiment [3] is -5.3% (inactive). Further, the tube area decrease in experiment [4] is 19.9% (inactive). The GLP1 secretion stimulation in experiment [5] is -4.7% (inactive). For the same molecule, the inhibition of viability in [6] is 19.7% (inactive). Further, the viability decrease (inhibition) in experiment [7] is 4.7% (inactive); in [8], 12.1% (inactive).
For the molecule `C/C=C1\[C@H]2C=C(C)C[C@]1(N)c1ccc(=O)[nH]c1C2`, the nuclear beta-catenin stimulation is -0.8% (inactive) in experiment [1] (at 10 µM) and -0.8% in experiment [1] (stimulation, at 2 µM). Moreover, the insulin secretion stimulation in experiment [2] is 1.5% (inactive). In addition, in experiment [3], the viability decrease is 10.5% (inactive). Further, the tube area decrease in experiment [4] is 0.1% (inactive). In experiment [5], the GLP1 secretion stimulation is 3.9% (inactive). Besides, in experiment [6], the inhibition of viability was 3.1% (inactive). Moreover, the viability decrease (inhibition) in experiment [7] is -14.7% (inactive); in experiment [8], 0.1% (inactive).
As for `NCCCC[C@H](N[C@@H](CCc1ccccc1)C(=O)O)C(=O)N1CCC[C@H]1C(=O)O`, the nuclear beta-catenin stimulation in [1] (at 10 µM) is 0.4% (inactive); in experiment [1] (stimulation, at 2 µM), 0.9%. Besides, the insulin secretion stimulation in [2] was -0.8% (inactive). The viability decrease in experiment [3] is -3.9% (inactive). Besides, the tube area decrease in experiment [4] is -7.9% (inactive). In addition, the GLP1 secretion stimulation in experiment [5] was 0.3% (inactive). Also, in experiment [6], the inhibition of viability was -5.23% (inactive). Besides, the viability decrease (inhibition) in experiment [7] was 9.9% (inactive); in experiment [8] it was -8% (inactive). The inhibition in experiment [9] is -2.78% (inactive).
On to `CCCCOc1ccc(C(=O)CCN2CCCCC2)cc1`, for which the nuclear beta-catenin stimulation in [1] (at 10 µM) was 1.2% (inactive); in experiment [1] (stimulation, at 2 µM), -0.2%. Besides, the insulin secretion stimulation in experiment [2] was 2.3% (inactive). Besides, the viability decrease in experiment [3] was 55.8% (active). The tube area decrease in experiment [4] was 12.5% (inactive). Also, the GLP1 secretion stimulation in [5] is -0.1% (inactive). In [6], the inhibition of viability was 59.9% (active). Moreover, the values for the viability decrease (inhibition) in experiment [7] and in experiment [8] were 59.5% (active) and 31.3% (inactive), respectively. The inhibition in experiment [9] is 9.17% (inactive).
With `CCCCCCCCNC(C)C(O)c1ccc(SC(C)C)cc1` (configuration not stated), the nuclear beta-catenin stimulation in [1] (at 10 µM) is -5.4% (inactive); in experiment [1] (stimulation, at 2 µM), 1.4%. In experiment [2], the insulin secretion stimulation was -0.1% (inactive). The viability decrease in experiment [3] was 101% (active). Further, the tube area decrease in experiment [4] was 45.2% (active). For the same molecule, the GLP1 secretion stimulation in [5] is 38.4% (active). For the same molecule, the inhibition of viability in experiment [6] is 102% (active). Besides, the values for the viability decrease (inhibition) in experiment [7] and in [8] were 142% (active) and 103% (active), respectively. In experiment [9], the inhibition is 12% (inactive).
Consider `CC(=O)Oc1cccc2c1C(=O)c1c(OC(C)=O)cc(C(=O)O)cc1C2=O`, for which the nuclear beta-catenin stimulation in [1] (at 10 µM) is 3.2% (inactive); in [1] (stimulation, at 2 µM), 3.4%. Moreover, in experiment [2], the insulin secretion stimulation is 1.8% (inactive). In addition, the viability decrease in experiment [3] was 106% (active). The tube area decrease in [4] is 6.3% (active). In addition, the GLP1 secretion stimulation in [5] was -2% (inactive). Also, the inhibition of viability in experiment [6] was 100% (active). The viability decrease (inhibition) in experiment [7] was 59.1% (active); in [8], 64.3% (active). Moreover, in experiment [9], the inhibition was -1.78% (inactive).
Consider `Cc1cc(-c2ccccc2)nnc1NCCN1CCOCC1`, for which the nuclear beta-catenin stimulation was 1.4% (inactive) in experiment [1] (at 10 µM) and 0.5% in experiment [1] (stimulation, at 2 µM). Besides, in [2], the insulin secretion stimulation was -1.9% (inactive). In experiment [3], the viability decrease was -42.6% (inactive). The tube area decrease in experiment [4] was 6.8% (inactive). For the same molecule, the GLP1 secretion stimulation in experiment [5] was 0.4% (inactive). For the same molecule, in experiment [6], the inhibition of viability was 6.4% (inactive). Besides, the viability decrease (inhibition) in experiment [7] is 12.4% (inactive); in experiment [8], -6.5% (inactive). The inhibition in experiment [9] is 3.56% (inactive).
In the case of `COc1cc(OC)cc(OC)c1`, the nuclear beta-catenin stimulation was 1.2% (inactive) in experiment [1] (at 10 µM) and -0.8% in [1] (stimulation, at 2 µM). In addition, in experiment [2], the insulin secretion stimulation was 2.1% (inactive). The viability decrease in [3] was -6.5% (inactive). Besides, the tube area decrease in experiment [4] was 7.3% (inactive). The GLP1 secretion stimulation in experiment [5] was -0.4% (inactive). In experiment [6], the inhibition of viability was -3.13% (inactive). For the same molecule, the results for the viability decrease (inhibition) in [7] and in [8] were -10.2% (inactive) and -8.5% (inactive), respectively. For the same molecule, in [9], the inhibition is 14.4% (inactive).
Turning to `NCC1CCC(C(=O)O)CC1` (configuration not stated), the nuclear beta-catenin stimulation in [1] (at 10 µM) is 0.7% (inactive); in [1] (stimulation, at 2 µM), 0.5%. Besides, the insulin secretion stimulation in experiment [2] was -1.6% (inactive). Besides, the viability decrease in experiment [3] is -8.4% (inactive). Also, the tube area decrease in experiment [4] is 25.3% (inactive). Besides, in [5], the GLP1 secretion stimulation is 0.1% (inactive). The inhibition of viability in [6] was -10.3% (inactive). Besides, the viability decrease (inhibition) in experiment [7] was 2.1% (inactive); in experiment [8] it was -6% (inactive). Besides, the inhibition in [9] is 7.43% (inactive).
In the case of `CC1CCc2cc(F)cc3c(=O)c(C(=O)O)cn1c23` (configuration not stated), the nuclear beta-catenin stimulation in experiment [1] (at 10 µM) is 3.1% (inactive); in [1] (stimulation, at 2 µM), -1.1%. For the same molecule, the insulin secretion stimulation in [2] is 1.1% (inactive). Besides, the viability decrease in [3] was -105% (inactive). The tube area decrease in [4] is 3.3% (inactive). Moreover, in experiment [5], the GLP1 secretion stimulation was -1.9% (inactive). Also, the inhibition of viability in experiment [6] is 19.6% (inactive). In addition, the viability decrease (inhibition) is 51.1% (active) in experiment [7] and -6.7% (inactive) in experiment [8]. The inhibition in [9] is 2.78% (inactive).
